Test results reported in PubChem BioAssay AID1159580 (chemical genetic matrix, 2015).
The campaign covered roughly 5,500 compounds. About 2,000 (36%) were called active. About 18% were inconclusive and are not listed. Cut-off read from the data, not from the text of the source: active = normalized growth mostly below about 0.91 (no sharp cut-off); inconclusive = no clear call, values can overlap the other calls; inactive = mostly above about 0.92. Some of the results follow.

Experiment: chemical genetic growth profiling, strain panel (AID 1159580);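 note: tested at 20 µM; growth read once vehicle control cultures reached saturation at 30 °C; 1 = growth at the plate median or of vehicle wells; lower values mean less growth of the strain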
Settings: S. cerevisiae deletion strains, growth OD

Measured: normalized growth

CCOC(=O)C(=O)C1(C(=O)OCC)Oc2cc(OC)cc(OC)c2C(=O)C1c1ccccc1 (stereo not given)
inactive: locus YAL021C, strain ccr4, stronger effect = lower value 0.981 | locus YAL026C, strain drs2, stronger effect = lower value 0.96 | locus YAL030W, strain snc1, stronger effect = lower value 0.96 | locus YBL061C, strain skt5, stronger effect = lower value 0.951 | locus YBR009C, strain hhf1, stronger effect = lower value 0.908 | locus YBR023C, strain chs3, stronger effect = lower value 0.954 | locus YBR171W, strain sec66, stronger effect = lower value 0.939 | locus YBR229C, strain ROT2, stronger effect = lower value 0.986 | locus YBR231C, strain swc5, stronger effect = lower value 0.961 | locus YBR279W, strain paf1, stronger effect = lower value 0.965 | locus YCL011C, strain gbp2, stronger effect = lower value 0.925 | locus YCL016C, strain dcc1, stronger effect = lower value 0.972 | locus YCL029C, strain bik1, stronger effect = lower value 0.989 | locus YCL061C, strain MRC1, stronger effect = lower value 0.938 | locus YCL069W, strain vba3, stronger effect = lower value 0.96 | locus YCR088W, strain abp1, stronger effect = lower value 0.967 | locus YDL005C, strain med2, stronger effect = lower value 0.961 | locus YDL035C, strain GPR1, stronger effect = lower value 0.967 | locus YDL040C, strain nat1, stronger effect = lower value 0.961 | locus YDL074C, strain BRE1, stronger effect = lower value 0.913 | locus YDL101C, strain DUN1, stronger effect = lower value 0.959 | locus YDL185W, strain tfp1, stronger effect = lower value 0.969 | locus YDL192W, strain arf1, stronger effect = lower value 0.945 | locus YDR001C, strain nth1, stronger effect = lower value 0.947 | locus YDR069C, strain doa4, stronger effect = lower value 0.967 | locus YDR101C, strain arx1, stronger effect = lower value 0.955 | locus YDR137W, strain rgp1, stronger effect = lower value 0.904 | locus YDR159W, strain sac3, stronger effect = lower value 0.928 | locus YDR162C, strain NBP2, stronger effect = lower value 0.987 | locus YDR195W, strain ref2 1.01 | locus YDR297W, strain sur2, stronger effect = lower value 0.949 | locus YDR318W, strain mcm21, stronger effect = lower value 0.936 | locus YDR334W, strain swr1, stronger effect = lower value 0.965 | locus YDR335W, strain msn5, stronger effect = lower value 0.971 | locus YDR388W, stronger effect = lower value 0.968 | locus YDR392W, strain spt3, stronger effect = lower value 0.767 | locus YDR502C, strain sam2, stronger effect = lower value 0.928 | locus YEL003W, strain gim4, stronger effect = lower value 0.948 | locus YEL037C, strain rad23, stronger effect = lower value 0.964 | locus YEL061C, strain CIN8 (second series), stronger effect = lower value 0.929 | locus YEL061C, strain CIN8, stronger effect = lower value 0.99 | locus YER015W, strain faa2, stronger effect = lower value 0.952 | locus YER016W, strain bim1, stronger effect = lower value 0.976 | locus YER110C, stronger effect = lower value 0.953 | locus YER111C, strain swi4, stronger effect = lower value 0.946 | locus YER155C, strain BEM2 (second series), stronger effect = lower value 0.875 | locus YER155C, strain BEM2, stronger effect = lower value 0.966 | locus YER167W, strain BCK2, stronger effect = lower value 0.97 | locus YFR010W, strain ubp6, stronger effect = lower value 0.956 | locus YGL078C, strain dbp3, stronger effect = lower value 0.938 | locus YGL086W, strain mad1, stronger effect = lower value 0.942 | locus YGL173C, strain kem1, stronger effect = lower value 0.947 | locus YGL227W, strain vid30, stronger effect = lower value 0.926 | locus YGL240W, strain doc1, stronger effect = lower value 0.911 | locus YGL248W, strain PDE1, stronger effect = lower value 0.945 | locus YGL253W, strain hxk2, stronger effect = lower value 0.972 | locus YGR135W, strain pre9, stronger effect = lower value 0.915 | locus YGR252W, strain gcn5, stronger effect = lower value 0.791 | locus YHR013C, strain ard1, stronger effect = lower value 0.95 | locus YHR027C, strain rpn1, stronger effect = lower value 0.987 | locus YHR030C, strain SLT2, stronger effect = lower value 0.993 | locus YHR079C, strain IRE1 (second series), stronger effect = lower value 0.961 | locus YHR094C, strain hxt1, stronger effect = lower value 0.951 | locus YHR129C, strain ARP1, stronger effect = lower value 0.966 | locus YHR142W, strain chs7, stronger effect = lower value 0.95 | locus YHR200W, strain rpn10, stronger effect = lower value 0.942 | locus YIL066C, strain RNR3, stronger effect = lower value 0.983 | locus YIL073C, strain SPO22, stronger effect = lower value 0.929 | locus YIL125W, strain kgd1, stronger effect = lower value 0.971 | locus YIR030C, strain dcg1, stronger effect = lower value 0.962 | locus YJL092W, strain hpr5, stronger effect = lower value 0.941 | locus YJL095W, strain BCK1 (second series), stronger effect = lower value 0.973 | locus YJL095W, strain BCK1, stronger effect = lower value 0.907 | locus YJL115W, strain asf1, stronger effect = lower value 0.979 | locus YJL134W, strain LCB3, stronger effect = lower value 0.989 | locus YJL154C, strain vps35, stronger effect = lower value 0.968 | locus YJL164C, strain tpk1, stronger effect = lower value 0.95 | locus YJL166W, strain qcr8, stronger effect = lower value 0.926 | locus YJL168C, strain set2, stronger effect = lower value 0.966 | locus YJL187C, strain SWE1 (second series), stronger effect = lower value 0.948 | locus YJL187C, strain SWE1, stronger effect = lower value 0.953 | locus YJR043C, strain POL32, stronger effect = lower value 0.998 | locus YKL009W, strain mrt4, stronger effect = lower value 0.899 | locus YKL068W, stronger effect = lower value 0.955 | locus YKL085W, strain MDH1 (second series), stronger effect = lower value 0.959 | locus YKL085W, strain MDH1, stronger effect = lower value 0.959 | locus YKL160W, strain elf1, stronger effect = lower value 0.966 | locus YKL190W, strain CNB1, stronger effect = lower value 0.989 | locus YKR001C, strain vps1, stronger effect = lower value 0.958 | locus YKR026C, strain gcn3, stronger effect = lower value 0.932 | locus YLL001W, strain dnm1, stronger effect = lower value 0.964 | locus YLL026W, stronger effect = lower value 0.969 | locus YLL041C, strain sdh2, stronger effect = lower value 0.966 | locus YLR027C, strain aat2, stronger effect = lower value 0.95 | locus YLR039C, strain RIC1, stronger effect = lower value 0.983 | locus YLR058C, strain SHM2, stronger effect = lower value 0.959 | locus YLR102C, strain apc9, stronger effect = lower value 0.962 | locus YLR221C, strain rsa3, stronger effect = lower value 0.91 | locus YLR258W, strain gsy2, stronger effect = lower value 0.959 | locus YLR262C, strain YPT6 (second series), stronger effect = lower value 0.906 | locus YLR262C, strain YPT6, stronger effect = lower value 0.978 | locus YLR268W, strain sec22, stronger effect = lower value 0.955 | locus YLR320W, strain mms22, stronger effect = lower value 0.889 | locus YLR342W, strain FKS1, stronger effect = lower value 0.919 | locus YLR357W, strain rsc2, stronger effect = lower value 0.916 | locus YLR370C, strain arc18, stronger effect = lower value 0.938 | locus YLR371W, strain rom2, stronger effect = lower value 0.962 | locus YLR384C, strain iki3, stronger effect = lower value 0.95 | locus YML016C, strain PPZ1, stronger effect = lower value 0.989 | locus YML032C, strain rad52, stronger effect = lower value 0.961 | locus YML120C, strain ndi1, stronger effect = lower value 0.919 | locus YML124C, strain tub3, stronger effect = lower value 0.94 | locus YMR058W, strain fet3, stronger effect = lower value 0.946 | locus YMR078C, strain ctf18, stronger effect = lower value 0.94 | locus YMR125W, strain sto1, stronger effect = lower value 0.979 | locus YMR129W, stronger effect = lower value 0.936 | locus YMR205C, strain PFK2, stronger effect = lower value 0.877 | locus YMR223W, strain ubp8, stronger effect = lower value 0.949 | locus YMR231W, strain pep5, stronger effect = lower value 0.988 | locus YMR307W, strain GAS1, stronger effect = lower value 0.949 | locus YNL067W, strain RPL9B, stronger effect = lower value 0.965 | locus YNL153C, strain GIM3, stronger effect = lower value 0.986 | locus YNL209W, strain ssb2, stronger effect = lower value 0.972 | locus YNL233W, strain BNI4, stronger effect = lower value 0.917 | locus YNL248C, strain rpa49, stronger effect = lower value 0.986 | locus YNL250W, strain rad50, stronger effect = lower value 0.96 | locus YNL271C, strain bni1, stronger effect = lower value 0.976 | locus YNL298W, strain CLA4, stronger effect = lower value 0.965 | locus YNL322C, strain KRE1 (second series), stronger effect = lower value 0.948 | locus YNL322C, strain KRE1, stronger effect = lower value 0.983 | locus YNR049C, strain mso1, stronger effect = lower value 0.966 | locus YNR052C, strain pop2, stronger effect = lower value 0.985 | locus YOL012C, strain htz1 1.05 | locus YOL147C, strain pex11, stronger effect = lower value 0.94 | locus YOR001W, strain rrp6, stronger effect = lower value 0.987 | locus YOR061W, strain CKA2, stronger effect = lower value 1 | locus YOR069W, strain VPS5, stronger effect = lower value 0.979 | locus YOR070C, strain gyp1, stronger effect = lower value 0.968 | locus YOR080W, strain dia2, stronger effect = lower value 0.965 | locus YOR083W, strain WHI5, stronger effect = lower value 0.956 | locus YOR106W, strain vam3, stronger effect = lower value 0.974 | locus YOR136W, strain idh2, stronger effect = lower value 0.962 | locus YOR144C, strain elg1, stronger effect = lower value 0.959 | locus YOR184W, strain ser1, stronger effect = lower value 0.876 | locus YOR265W, strain rbl2, stronger effect = lower value 0.964 | locus YOR270C, strain vph1, stronger effect = lower value 0.878 | locus YOR316C, strain cot1, stronger effect = lower value 0.963 | locus YPL051W, strain arl3, stronger effect = lower value 0.984 | locus YPL078C, strain atp4, stronger effect = lower value 0.964 | locus YPL106C, strain sse1, stronger effect = lower value 0.943 | locus YPL240C, strain hsp82, stronger effect = lower value 0.968 | locus YPR119W, strain clb2, stronger effect = lower value 0.946 | locus YPR141C, strain kar3, stronger effect = lower value 0.951 | locus YPR163C, strain tif3, stronger effect = lower value 0.97 | locus YPR167C, strain met16, stronger effect = lower value 0.929 | strain wtn01, stronger effect = lower value 0.945
active: locus YBR021W, strain FUR4, stronger effect = lower value 0.818 | locus YGL167C, strain pmr1, stronger effect = lower value 0.911 | locus YJL129C, strain trk1, stronger effect = lower value 0.862 | locus YKR091W, strain srl3, stronger effect = lower value 0.929 | locus YLR330W, strain CHS5, stronger effect = lower value 0.906 | locus YLR418C, strain cdc73, stronger effect = lower value 0.804 | locus YNL071W, strain lat1, stronger effect = lower value 0.915 | locus YNL307C, strain MCK1, stronger effect = lower value 0.888 | locus YOR290C, strain snf2, stronger effect = lower value 0.863
